This is part of a sample that, as a whole, favours compounds with a hit. Of some 79,000 tested, about 15% had one in any assay. Cut-off read from the data, not from the text of the source: active = growth inhibition above about 70%; inactive = the rest.
Assays:
[1] = NCI Yeast Anticancer Drug Screen. Data for the rad50 strain (AID 155);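 note: 0% = growth of vehicle-only cultures of the same strain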; conditions: S. cerevisiae rad50 strain growth inhibition; at 50.0 µM; hits give high values
Summary of the method: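 Growth of the mutant yeast was measured after compound exposure and referenced to vehicle-treated cultures.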

[2] = NCI Yeast Anticancer Drug Screen. Data for the mec2-1 strain (AID 157); conditions: S. cerevisiae mec2-1 strain, at 50.0 µM, hits give high values
Summary of the method: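 Test agents were screened against the mec2-1 yeast strain, with defined DNA repair or cell cycle alteration. Growth was scored as inhibition against vehicle-only controls.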

[3] = NCI Yeast Anticancer Drug Screen. Data for the sgs1 mgt1 strain (AID 161);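 note: 0% = growth of cultures given vehicle only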; conditions: S. cerevisiae sgs1 mgt1 strain, at 50.0 µM, hits give high values
Summary of the method: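 Test agents were incubated with a DNA-repair-mutant yeast strain. Growth was then read and compared against vehicle-treated controls.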

[4] = NCI Yeast Anticancer Drug Screen. Data for the cln2 rad14 strain (AID 165);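 note: 0% = growth equal to vehicle treated cultures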; conditions: S. cerevisiae cln2 rad14 strain, at 50.0 µM, hits give high values
Summary of the method: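 Growth of compound-exposed yeast (cln2 rad14 genotype) measured and expressed as inhibition relative to vehicle.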

[5] = NCI Yeast Anticancer Drug Screen. Data for the bub3 strain (AID 167); conditions: S. cerevisiae bub3 mutant strain, at 50.0 µM, hits give high values
Summary of the method: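 Whole-cell yeast assay. The mutant strain was incubated with compounds, and growth inhibition was determined by comparison with vehicle-treated cells.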

[6] = NCI Yeast Anticancer Drug Screen. Data for the mlh1 rad18 strain (AID 175); conditions: S. cerevisiae mlh1 rad18 strain growth inhibition; at 50.0 µM; hits give high values
Summary of the method: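 In this whole-cell yeast screen, a strain with altered DNA damage repair is challenged with compound, and its growth is measured against matched vehicle-treated controls.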

Measured: growth inhibition

C=CCOC(=O)C(C)(C)OC(C)=O
inactive: [1] 13.9% | [2] 5.9% | [3] 10.8% | [4] 3.15% | [5] 2% | [6] -1.85%

CCN(CC)Cc1cc(OC(=O)c2cc(OC)c(OC)c(OC)c2)cc(C(=O)OC)c1
inactive: [1] 3.2% | [2] 3.7% | [3] -19.1% | [4] -32% | [5] 8.5% | [6] -10.3%

COC(=O)c1cncc(C(=O)OC)c1
inactive: [1] -3.9% | [2] -12% | [3] 2.75% | [4] -2.35% | [5] 1.95% | [6] 12.8%

Cc1cccc(C)c1OC(=O)Nc1ccccc1
inactive: [1] 3.75% | [2] -18.6% | [3] 4.3% | [4] -46.5% | [5] 9.7% | [6] -8.95%

O=C(OCOC(=O)N1CCOCC1)N1CCOCC1
inactive: [1] 2.3% | [2] -7.25% | [3] 1% | [4] 17.6% | [5] -1.9% | [6] -5.2%

BrC1CC2CCCCC2CC1Br (configuration not stated)
inactive: [1] -1.45% | [2] 22.3% | [3] 21.4% | [4] -9.75% | [5] 8.8% | [6] 9.65%

ClCC#CCCl
inactive: [1] 19.4% | [2] -10.9% | [3] 16.9% | [4] 4.3% | [5] -7.4% | [6] 5.1%

C[N+]1(CSC(=O)c2ccccc2)CCCCC1
inactive: [1] 1.95% | [2] 11.5% | [3] 12.3% | [4] 1.6% | [5] -9.75% | [6] 24.9%

C=C(C)C(=O)NC(N)=NC#N
inactive: [1] -44% | [2] -9.25% | [3] -5.4% | [4] -13.8% | [5] -1.55% | [6] 6.15%

CC(C)(C)C1CCCC(=O)C1 (configuration not stated)
inactive: [1] 8.3% | [2] -5.15% | [3] 3.5% | [4] 10.3% | [5] 6.85% | [6] 3.15%

CN(C)/C=N\c1ncnc2c1ccn2C1OC(CO)C(O)C1O (configuration not stated)
inactive: [1] -2.15% | [2] -5.4% | [3] -10.3% | [4] 10.2% | [5] 3.15% | [6] -4.7%

N#CCCC1(CCC#N)CCCCCCC(CCC#N)(CCC#N)C(O)C1O (configuration not stated)
inactive: [1] 10.8% | [2] -12% | [3] -6.45% | [4] 3.15% | [5] -15.2% | [6] -46.2%

CCOC(=O)COS(=O)(=O)C(F)(F)F
inactive: [1] 21.6% | [2] -12.7% | [3] -11.4% | [4] 2.95% | [5] 3.5% | [6] -10.7%

Cn1cnnc1Sc1c([N+](=O)[O-])nc(-c2ccc([N+](=O)[O-])cc2)n1C
inactive: [1] -3.5% | [2] 3.15% | [3] 10.1% | [4] 35.1% | [5] 11.6% | [6] 8.95%

O=C1CSc2nc3ccc(Br)cc3c(=O)n21
inactive: [1] 16% | [2] 9.1% | [3] 11.2% | [4] -19.4% | [5] 18.6% | [6] 20.9%

O=c1[nH]cc(O)c(=O)[nH]1
inactive: [1] -25.1% | [2] -41.3% | [3] -8.95% | [4] 12.7% | [5] -17.8% | [6] 6.4%

O=C(O)c1ccccc1C(=O)OC1CC2CCC1C2 (configuration not stated)
inactive: [1] -26.2% | [2] -22.6% | [3] -10.4% | [4] 24.2% | [5] 12.6% | [6] 1.6%

O=C(/C=C/c1ccccc1)NC1C=Nc2ccccc2NC1=O (configuration not stated)
inactive: [1] 13.8% | [2] 18.2% | [3] 7.2% | [4] -11.9% | [5] 7.05% | [6] 16.1%

CC(C)=CCCC(=O)C(c1nc2n(c1O)C(=N)N=N2)c1nc2n(c1O)C(=N)N=N2 (configuration not stated)
inactive: [1] 12.1% | [2] 7.65% | [3] 2.1% | [4] 7.9% | [5] 5.55% | [6] 20.6%

COc1ccc(Nc2nc3cc(C(F)(F)F)ccc3nc2-c2ccccc2)cc1OC
inactive: [1] 2.05% | [2] 2.65% | [3] -48.2% | [4] -4.85% | [5] -12.4% | [6] -24.4%

C[C@]12CC[C@@H]3c4ccc(OS(C)(=O)=O)cc4CC[C@H]3[C@@H]1CC[C@@H]2OS(C)(=O)=O
inactive: [1] 30.6% | [2] -0.5% | [3] 22.8% | [4] 22.1% | [5] 10.8% | [6] 9.9%

CCOC(=O)/N=c1/nc2ccn(C)c2c(NC(=O)OCC)s1
inactive: [1] 15.1% | [2] -3.5% | [3] -5% | [4] 11% | [5] 7.9% | [6] -15.8%

COC(=O)CCCCCCCCCCCCC1C=CCC1 (configuration not stated)
inactive: [1] 8.9% | [2] -31.1% | [3] 11.4% | [4] 9.25% | [5] -5.85% | [6] 4.25%

CON1C(=O)c2ccccc2C1=O
inactive: [1] 1.15% | [2] 4% | [3] -7.85% | [4] -4.6% | [5] -22.4% | [6] -9.3%

COC1/C=C\OC2(C)Oc3c(C)c(O)c4c(O)c(c(/C=N\NC(=O)CC(=O)N/N=C/c5c6c(O)c7c(O)c(C)c8c(c7c5O)C(=O)C(C)(O/C=C/C(OC)C(C)C(OC(C)=O)C(C)C(O)C(C)C(O)C(C)/C=C/C=C(C)C(=O)N6)O8)c(O)c4c3C2=O)NC(=O)/C(C)=C\C=C/C(C)C(O)C(C)C(O)C(C)C(OC(C)=O)C1C (configuration not stated)
inactive: [1] -4.5% | [2] 6.3% | [3] -2.2% | [4] -5.4% | [5] 6.75% | [6] -16.4%

CCCCCCCCCCn1cnc2c(=O)[nH]c(N)nc21
inactive: [1] 1.85% | [2] 2.75% | [3] 9.7% | [4] -0.25% | [5] 2.8% | [6] -4.85%

Cc1cn(C)c2c1-c1c(cnn1-c1ccccc1)CC2
inactive: [1] 15.6% | [2] 3.75% | [3] 44% | [4] -2.4% | [5] 4.8% | [6] 23.4%

COc1cc2oc(=O)ccc2cc1[C@@H]1OC(=O)[C@@]2(C)O[C@@H]12
inactive: [1] -0.75% | [2] -6.3% | [3] -1.35% | [4] -35.7% | [5] 3.35% | [6] -2.85%

Cc1ncc([N+](=O)[O-])cc1C(=O)O
inactive: [1] 1% | [2] 10% | [3] -0.75% | [4] -7.1% | [5] 5.7% | [6] -1.45%

NS(=O)(=O)c1ccc(Nc2c3ccccc3nc3ncccc23)cc1
inactive: [1] -6.85% | [2] 7.35% | [3] 13.9% | [4] -11.8% | [5] 9.2% | [6] 16.9%

O=C1CCC2(CC1)Cc1ccccc1C2O (configuration not stated)
inactive: [1] -8.75% | [2] -8.45% | [3] 18% | [4] 29.4% | [5] -9.35% | [6] -5.5%

O=c1cc(Cl)ncn1C1OC(CO)C(O)C1O (configuration not stated)
inactive: [1] -17% | [2] -21.1% | [3] -27.6% | [4] -14.3% | [5] -27.6% | [6] -25.3%

CC(/C=C/C(=O)c1ccccc1)=C\C=N\N(C)c1ccccc1
inactive: [1] 17.2% | [2] 2.8% | [3] -1.05% | [4] -40.8% | [5] 4.95% | [6] 1.5%

O=C(NN1C(=O)CS(=O)(=O)C1c1ccc(C(F)(F)F)cc1)c1ccncc1 (configuration not stated)
inactive: [1] -10.7% | [2] 2.2% | [3] 5.8% | [4] 8.8% | [5] 1.05% | [6] 7.75%

O=c1oc2nc(-c3ccccc3)[nH]c(=O)c2c2c1CCCC2
inactive: [1] -8.5% | [2] -7.15% | [3] -19.2% | [4] 9.3% | [5] -17.9% | [6] 19.9%

[Cl][Pt+2][Cl].[NH-]C(CO)C([NH-])CO (configuration not stated)
inactive: [1] 32.4% | [2] -47.9% | [3] -10.3% | [4] -15.8% | [5] -27.9% | [6] -61.5%

CSc1nc(C)cc(Nc2ccc(O)c(CN3CCOCC3)c2)n1
inactive: [1] 6.1% | [2] -3.25% | [3] -22% | [4] -33.1% | [5] -52% | [6] 9.4%

From PubChem BioAssay (NCI)
